Compound activity (PubChem BioAssay)
Sampled rows, rich in hits. Any-hit rate of the full collection: about 5.4%.
aDG glyco up – activators of alpha-DG glycosylation, primary screen, uHTS, Pro5-aDG cells, AlphaScreen; alpha-DG glycosylation AlphaScreen (IIH6); 0% Pro5, 100% B10-LARGE cell signal; actives 0.22% (n = 360,000); activation, % at 10 µM; AID 624168, 2012;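 active = activation of at least 8% versus controls, or a plate z-score of at least 8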;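 also: Pro5 are CHO cells carrying HIG-tagged alpha-DG that lacks glycosylation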
rCAG binder – binders of r(CAG) RNA repeats, primary screen, biochemical, fluorescence; AID 651821, 2012; r(CAG) RNA repeat, TO-PRO-1 dye displacement fluorescence; actives 1.3% (n = 370,000); inhibition, % at 3 µM;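 active = inhibition above the plate cutoff, the mean of all test compounds on that plate plus 3 SD, cut at about 35% in these data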;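 also: 0% = DMSO alone and 100% = 100 µM mitoxantrone as full dye displacement; higher means more dye released from RNA so lower well fluorescence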
PHOSPHO1 inh – PubChem AID 1565 | Phosphoethanolamine/phosphocholine phosphatase (Homo sapiens), Q8TCT1 | inhibition, % at 13.3 µM | actives 1.1% (n = 290,000) | recombinant PHOSPHO1, absorbance phosphatase assay; in the data active = inhibition above about 60%
A3A deaminase – APOBEC3A ssDNA deaminase inhibitors, primary screen, selectivity assay for APOBEC3G inhibitor project, biochemical, FAM/TAMRA oligo cleavage fluorescence. actives 0.41% (n = 330,000). inhibition, % at 20 µM. AID 493011, 2011. recombinant A3A, FAM/TAMRA ssDNA deamination fluorescence;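 active = at least 40% inhibition at 20 µM here, with at most 30% in a related deaminase screen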;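 also: plate controls were A3A with DMSO for no effect and wells lacking A3A enzyme for full effect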
A3G deaminase – APOBEC3G DNA deaminase inhibitors, primary screen, biochemical, fluorescence, single-stranded DNA substrate, uHTS; DNA dC->dU-editing enzyme APOBEC-3G (Homo sapiens), Q9HC16; recombinant A3G, ssDNA deamination FAM/TAMRA fluorescence; inhibition, % at 20 µM; actives 0.28% (n = 330,000); AID 493012, 2011;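 active = inhibition of at least 40% at 20 µM, with no more than 30% in the related APOBEC3A deaminase screen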;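 also: plate controls were DMSO wells with A3G for no effect and wells lacking A3G enzyme for full effect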
Target sequence (Q9HC16 whole entry, looked up): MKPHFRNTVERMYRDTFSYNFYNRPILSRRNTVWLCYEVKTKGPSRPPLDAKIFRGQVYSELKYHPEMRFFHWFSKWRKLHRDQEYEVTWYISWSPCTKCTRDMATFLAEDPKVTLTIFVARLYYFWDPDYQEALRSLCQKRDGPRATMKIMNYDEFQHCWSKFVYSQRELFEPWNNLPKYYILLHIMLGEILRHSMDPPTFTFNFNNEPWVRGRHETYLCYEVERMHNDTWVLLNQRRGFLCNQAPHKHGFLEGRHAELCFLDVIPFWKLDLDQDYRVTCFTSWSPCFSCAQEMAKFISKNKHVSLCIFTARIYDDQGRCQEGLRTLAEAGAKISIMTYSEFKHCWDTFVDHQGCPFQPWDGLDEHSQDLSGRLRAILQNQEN
ALR inh – inhibitors of human ALR sulfhydryl oxidase, primary screen, biochemical, H2O2 detection, HRP-luminol luminescence, single point | purified ALR, DTT oxidation | inhibition, % (concentration not given with the values) | actives 3.8% (n = 290,000) | AID 485317, 2010;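 active = mean replicate inhibition above about 79%, with every replicate also reaching it, limit read from the data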
Target sequence (P55789 whole entry, looked up): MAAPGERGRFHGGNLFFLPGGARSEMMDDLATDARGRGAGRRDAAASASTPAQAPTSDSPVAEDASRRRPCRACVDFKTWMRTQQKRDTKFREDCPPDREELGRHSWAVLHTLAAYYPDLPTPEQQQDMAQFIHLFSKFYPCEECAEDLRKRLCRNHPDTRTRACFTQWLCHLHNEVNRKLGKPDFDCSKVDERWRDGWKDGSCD
* hit, by the source's call; u = inconclusive; x = no result shown.

SMILES | aDG glyco up | rCAG binder | PHOSPHO1 inh | A3A deaminase | A3G deaminase | ALR inh
CC12CCC(=O)N1C(C(=O)Nc1cc(Cl)ccc1N1CCCC1)CS2 (configuration not stated) | 0 | 3 | x | -3 | -10 | 86*
CCOc1ccc(C(=O)CSCCC(=O)O)cc1 | 0 | 6 | -7 | 0 | -2 | 98*
COc1ccc(CCN2C(=O)CCC2(C)c2nnnn2Cc2ccccc2)cc1OC (configuration not stated) | 3 | -1 | x | x | x | x
O=S1(=O)c2ccc(N3CCCC3)cc2Oc2ccccc2CN1Cc1cn(Cc2ccccc2C(F)(F)F)nn1 | x | 16 | x | x | x | x
CC12CCC(=O)C=C1CCC1C2CCC2(C)C1CCC2(O)C(=O)CO (configuration not stated) | 0 | 2 | x | 0 | -7 | -5
COc1ccc(OC)c(NC(=O)c2ccccc2N(Cc2ccccc2)C(=O)C(C)Cl)c1 (configuration not stated) | x | 5 | x | x | x | x
C=CCN1C(=O)c2n[nH]c(COC)c2C1c1ccc(Br)cc1 (configuration not stated) | x | 1 | x | x | x | x
Cc1cc(C)n2nc(SCC(=O)c3ccccc3)nc2n1 | 0 | -4 | -23 | 1 | -5 | 18
CCOc1ccc(-c2nc(CSCC(=O)N3CCN(C(=O)c4ccco4)CC3)c(C)o2)cc1 | 0 | 5 | -4 | -2 | -5 | 99*
O=C(CN1CCNCC1)N1CCOCC1 | 0 | x | x | x | x | x
CCOc1ccc(CSC(CC(=O)O)C(=O)O)cc1 (configuration not stated) | 0 | 3 | 17 | -2 | -3 | 98*
CCCC[C@H]1C2CC(OC(=O)Nc3ccc(C#N)cc3)C(C2)[C@H]2CCCCN21 (some centres not stated) | x | 5 | x | x | x | x
CN(C)Cc1ccccc1CNC(=O)c1cccc(S(=O)(=O)Nc2ccc3c(c2)OCO3)c1 | 0 | 7 | x | x | x | x
CCc1cccc(CC)c1-n1c(-c2cccnc2)n[nH]c1=S | 0 | 2 | -99 | 0 | 7 | 31
Cc1cccc(NCCNc2cccc(C)c2)c1 | 0 | -5 | 34 | -1 | -4 | 99*
CN1CCN(c2ccc(NC(=S)NC(=O)/C=C/c3ccco3)cc2)CC1 | 1 | -1 | 2 | 2 | 6 | 81*
O=C(NCCc1c[nH]c2ccccc12)OCc1cn(Cc2cccc(F)c2)nn1 | x | 3 | x | x | x | x
Oc1cc2c(cc1O)C(c1ccccc1)CNCC2 (configuration not stated) | 0 | 3 | x | -6 | -4 | 98*
NCCc1nnc(SCC(=O)Nc2cccc(Cl)c2)o1 | 2 | 0 | -4 | 0 | 14 | 99*
COc1cccc(N2CCN(Cc3nc(N)nc(Nc4ccccc4)n3)CC2)c1 | 0 | -2 | 10 | -6 | -11 | 97*
O=C(c1ccc2c3c(cccc13)CC2)C1CCCN(Cc2ccncc2)C1 (configuration not stated) | 0 | -4 | 13 | 0 | -6 | -4
COc1cc(/C=C2/C(=O)NN(c3ccc(F)cc3)C2=O)cc(Cl)c1O | 0 | 15 | 26 | 0 | -3 | u
Cc1cccc(C)c1Nc1c(-c2ccc(N3CCOCC3)cc2)nc2cnccn12 | 0 | 0 | 27 | -3 | -7 | 99*
CCOC(=O)Cc1cc(=O)n2[nH]c(C)c(-c3ccc(OC)cc3)c2n1 | 0 | 18 | 14 | -5 | -6 | 91*
CCN1CCN(C(=O)C(NS(=O)(=O)c2ccc3nc(C)sc3c2)C(C)C)CC1 (configuration not stated) | 0 | 0 | 4 | -3 | -8 | 92*
SMILES | aDG glyco up | rCAG binder | PHOSPHO1 inh | A3A deaminase | A3G deaminase | ALR inh
Cc1ccc(C2=NNC(C(O)C(O)C(O)CO)S2)cc1 (configuration not stated) | 0 | 1 | 84* | -2 | -6 | 5
CCN(CC(=O)Nc1c(F)cccc1F)C(=O)c1ccc(=O)n(Cc2ccccc2)n1 | 0 | -4 | 43 | 3 | -1 | -1
Cc1ccccc1CS(=O)(=O)Cc1ccc(C(=O)Nc2ccccc2C)o1 | x | 2 | x | x | x | x
O=C(CSc1nc2[nH]c(=O)cc(O)c2s1)Nc1cccc(Br)c1 | 0 | 23 | x | 0 | -4 | 99*
Cn1c(CSCc2ccc(Cl)cc2)nnc1SCC(=O)Nc1nc2ccccc2s1 | 0 | 2 | 73* | 1 | 4 | 9
O=c1cc(-c2cccc([N+](=O)[O-])c2)[nH][nH]1 | 0 | 3 | 6 | -1 | -4 | 82*
COc1ccc(C2c3sc(=O)[nH]c3SC3C4CCC(C4)C23)cc1OC (configuration not stated) | 0 | 6 | 12 | -2 | -3 | 4
NC1=NC(=O)/C(=C/c2ccc(-c3ccc(S(N)(=O)=O)cc3)o2)S1 | 0 | 29 | 5 | -1 | -9 | -10
CCCC(=O)Nc1ccc(NCc2ccc(C)s2)cc1 | 0 | 0 | 30 | -10 | -9 | 91*
CCOc1ccc(CCNC(=O)C2CCN(c3nnc(-n4cccc4)s3)CC2)cc1 | 0 | 7 | 0 | -2 | -5 | -2
CC(C)C[C@H]1COc2cccc(F)c2S(=O)(=O)N1Cc1cn(Cc2ccc(Cl)cc2)nn1 | x | 3 | x | x | x | x
CCC(=O)NCc1csc(-c2cccs2)n1 | 0 | -1 | 12 | -2 | -8 | 94*
COc1ccc(CN2C(=O)CCCC2(C)c2nnnn2-c2c(C)cccc2C)cc1OC (configuration not stated) | x | 3 | x | x | x | x
CN1[C@@H](Cc2ccccc2)COc2cccc(F)c2S1(=O)=O | x | 3 | x | x | x | x
CC(=O)NN1C(=O)/C(=C/c2ccc(Br)o2)SC1=S | 0 | 13 | 87* | 80 | 39 | -3
COc1ccc2c(c1)[C@@]1(OCCC=C[C@H]1C)C(=O)N2Cc1ccc(Br)cc1 | x | 1 | x | x | x | x
CN(C)S(=O)(=O)c1cccc(C(=O)N/N=C\c2ccccc2)c1 | x | 0 | x | x | x | x
CN(CCCNC(=O)C1CCCN(S(=O)(=O)c2cnc[nH]2)C1)c1ccccc1 (configuration not stated) | 0 | 1 | 39 | -2 | -6 | 100*
O=C(Nc1ccccc1N1CCCCC1)c1cnccn1 | 1 | -6 | 19 | -1 | -7 | 97*
CCOC(=O)C1(CCc2ccccc2)CCN(C(=O)c2occc2C)CC1 | 0 | -6 | 31 | -2 | -3 | 1
O=C(CN1CCCCC1)Nc1ccc(N2CCCCCC2)cc1 | 0 | -4 | 37 | -6 | -10 | 99*
COC(=O)C1=C(C)N(Cc2ccccc2C(F)(F)F)C(=NCc2ccccc2)NC1CCc1ccccc1 (configuration not stated) | x | 9 | x | x | x | x
CC(NC(=O)COC(=O)c1cc([N+](=O)[O-])ccc1N1CCOCC1)c1ccccc1 (configuration not stated) | 0 | -6 | 61* | -1 | 0 | 1
COCCNC(=O)C(=O)N/N=C/c1cccs1 | 0 | 0 | 65* | -2 | -8 | 6
COCc1cc(N2CCNC[C@H]2C)ccc1N1CCN(Cc2ccccc2)[C@@H](C)C1 | x | 6 | x | x | x | x
Oc1ccc(/C=C/c2ccnc3ccccc23)cc1 | 2 | 9 | -11 | 0 | -5 | 13
